# The list is not random: actives were taken first. Their share in the collection is about 3.4%.
# FBW7 activator – FBW7 E3 ligase activators, primary screen, biochemical, AlphaScreen, human | AlphaScreen FBW7–phospho-cyclin E peptide binding, activator screen | normalized activity (activation), % at 26.1 µM | 650,000 compounds, 0.13% hits | AID 1259310, 2017; in the data active = normalized activity above about 1.9%;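 also: purified mutant Fbw7 with reduced substrate affinity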
# MITF primary – MITF inhibitors, primary screen, biochemical, AlphaScreen, human | 650,000 compounds, 0.91% hits | Microphthalmia-associated transcription factor (Homo sapiens), O75030 | AlphaScreen MITF homodimerization, bead proximity signal | inhibition, % at 2.6 µM; in the data active = inhibition above about 50%;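 also: 0% = vehicle wells with protein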
# Target sequence (O75030 whole entry, looked up): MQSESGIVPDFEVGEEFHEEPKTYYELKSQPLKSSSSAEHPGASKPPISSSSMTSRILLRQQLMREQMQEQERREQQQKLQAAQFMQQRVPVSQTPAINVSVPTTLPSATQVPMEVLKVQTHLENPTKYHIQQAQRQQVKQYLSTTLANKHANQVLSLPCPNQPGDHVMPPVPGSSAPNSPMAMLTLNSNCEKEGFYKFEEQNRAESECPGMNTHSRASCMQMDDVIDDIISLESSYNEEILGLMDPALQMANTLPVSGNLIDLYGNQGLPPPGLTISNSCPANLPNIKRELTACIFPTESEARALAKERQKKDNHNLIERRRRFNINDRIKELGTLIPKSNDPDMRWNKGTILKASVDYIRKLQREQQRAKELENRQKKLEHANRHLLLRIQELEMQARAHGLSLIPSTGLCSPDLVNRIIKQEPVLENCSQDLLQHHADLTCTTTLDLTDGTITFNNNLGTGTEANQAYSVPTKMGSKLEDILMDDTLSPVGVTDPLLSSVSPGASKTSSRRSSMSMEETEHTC
# TEAD-YAP block – TEAD-YAP interaction inhibition, primary screen, TEAD-YAP interaction inhibitor project, luminescence, HEK-TIYL cells; TEAD-Gal4/YAP UAS-luciferase luminescence; AID 1259422, 2018; 640,000 compounds, 1.4% hits; inhibition, % at 9.12 µM; in the data active = inhibition above about 32%;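 also: 0% = median of test compound wells and 100% = reference inhibitor wells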
# GPR151 activ – activators of human GPR151, primary screen, cell-based, PathHunter beta-arrestin, luminescence; PathHunter beta-arrestin GPR151 cells; G-protein coupled receptor 151 (Homo sapiens), Q8TDV0; 650,000 compounds, 1% hits; activation, % at 11.2 µM; in the data active = activation above about 4.9%;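 also: 0% = median of compound wells and 100% = cells with positive control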
# * = called active by the depositor.
SMILES,FBW7 activator,MITF primary,TEAD-YAP block,GPR151 activ
COc1ccc(C2CC(=O)C3=C(C2)NC(C)=C(C(=O)OC2CCCC2)C3c2cccc(C)c2)cc1OC (stereo unspecified),0,-34,47*,0
Cc1ccccc1CSc1nc(-c2cccs2)ccc1C#N,0,-6,53*,0
CCC1=C[C@H]2CN(C1)Cc1c([nH]c3ccccc13)[C@@](C(=O)OC)(c1cc3c(cc1OC)N(C)[C@H]1[C@@](O)(C(=O)OC)[C@H](OC(C)=O)[C@]4(CC)C=CCN5CC[C@]31[C@@H]54)C2,0,33,56*,2
COc1ccccc1N(CCOC(=O)c1ccccc1Br)S(=O)(=O)c1ccc(NC2=NS(=O)(=O)c3ccccc32)cc1,0,1,-8,-1
Oc1cccc(/C=N/NC(=S)NCCN2CCOCC2)c1O,-1,106*,-18,0
COc1ccc(OCC(O)Cn2c(C)nc3ccccc32)cc1 (stereo unspecified),0,3,44*,2
CCOC(=O)N1CCC(Nc2nc(N3CCOCC3)nc(N3CCN(c4ccc(OC)cc4)CC3)n2)CC1,0,-2,-8,1
Cc1ccc(C)n1-c1ccc(C(=O)N2CCCCC2C)cc1 (stereo unspecified),0,-9,5,0
O=C(N1CCCCCC1)N1c2ccccc2C=Cc2ccccc21,0,5,36*,0
NNC(=O)C(Cc1ccccc1)NC(=O)OCc1ccccc1 (stereo unspecified),0,6,8,1
COc1ccc(/C=C2\C(=O)N(c3cccc(Cl)c3)N=C2C)cc1[N+](=O)[O-],0,-3,-5,1
CC1=C(C(=O)Nc2ccc(C)cc2)C(c2cccs2)NC(=O)N1 (stereo unspecified),0,-2,6,2
CCOC(=O)C1=C(C)NC(SC)=C(C#N)C1CC(C)C (stereo unspecified),0,2,38*,0
N#C/C(=C\c1cc([N+](=O)[O-])ccc1Cl)c1nn(CCO)c(N)c1C#N,0,10,67*,0
CC(=O)Nc1ccc(Nc2nc(-c3ccc(N4CCOCC4)nc3)nc3c2ncn3-c2ccsc2)cc1,0,4,43*,-2
CCCSc1nnc(Sc2nnnn2-c2ccccc2)s1,0,3,56*,1
Cc1ncn(-c2ccc(Nc3nccc(NC4CCN(C(=O)OC(C)(C)C)C4)n3)cc2)n1 (stereo unspecified),0,7,46*,1
Cc1cc(NC(c2cccc([N+](=O)[O-])c2)c2ccc3cccnc3c2O)no1 (stereo unspecified),-1,7,86*,1
COCCNC(=O)[C@@H]1C[C@@H](NCc2ccc(F)cc2F)CN1Cc1ccc(Cl)cc1,0,-4,2,0
C=CCOC(=O)C1=C(C)Nc2ncnn2C1c1ccccc1Cl (stereo unspecified),0,18,13,2
CC(C)[C@@H](CO)Nc1ccnc2c(-c3ccoc3)cnn12,0,-3,-3,0
CN(Cc1ccccc1)C(=O)c1ccc(-c2cnn(C)c2)nc1,1,3,-13,0
CCOC(=O)c1cc2c(ccn2C)n1CCC#N,0,2,12,3
Cc1ccc(CNc2nc3ccccc3s2)s1,0,0,66*,1
Cc1noc(CNC(=O)CSc2ccc(F)cc2)n1,0,20,-9,2
SMILES,FBW7 activator,MITF primary,TEAD-YAP block,GPR151 activ
O=C(O)c1ccc([N+](=O)[O-])c2c1NC(c1ccc([N+](=O)[O-])cc1)C1CC=CC21 (stereo unspecified),-1,85*,6,0
Cc1cc(C)c2c(N)c(C(=O)N(C)c3ccccc3)sc2n1,0,4,20,0
Oc1ccc(-c2cnc3ccc(NCc4ccco4)nn23)cc1,0,6,47*,0
CC1=C(C(=O)Nc2cccc(F)c2)C(c2ccsc2)C2=C(CC(C)(C)CC2=O)N1 (stereo unspecified),0,0,54*,-1
O=C(COc1ccccc1-c1ccccc1)NN=C1CCCC1,0,5,61*,2
O=C(Nc1nc(-c2cc(Cl)sc2Cl)cs1)c1ccc([N+](=O)[O-])s1,0,0,67*,-1
Cc1ccn2cc(-c3cccc(NC(=O)c4ccccc4)c3)nc2c1,0,6,-52,-2
CCOC(=O)c1ccc(N2C(=O)CC(Nc3cccc(O)c3)C2=O)cc1 (stereo unspecified),0,-2,-4,0
Cc1ccc(CCNC(=O)c2c(N)[nH]n3c(=O)c4ccccc4nc23)cc1,0,4,35*,-1
COCCNCCCOc1c(Cl)cc(C)cc1Br,0,27,6,3
O=C(Nc1c2c(nn1-c1ccc(F)cc1)CSC2)c1cc([N+](=O)[O-])ccc1Cl,0,4,86*,0
O=C(O)CCCCCN1C(=O)/C(=C/c2ccc(O)cc2)SC1=S,0,8,31,-8
O=C(Cc1ccc(F)cc1)Nc1cc(-c2cn[nH]c2)ccn1,0,-16,82*,0
CCOc1cc(/C=C2\SC(=S)N(CCCC(=O)O)C2=O)ccc1O,0,13,82*,0
COc1cc(Nc2cc(-c3ccccc3)nc(N)n2)cc(OC)c1OC,0,7,18,0
CCOc1cc(C(Nc2cc(C)ccn2)c2ccc3cccnc3c2O)ccc1O (stereo unspecified),-1,69*,2,-1
COc1ccc2c(c1)CCCN2C(=O)c1cc(OC)c(OC)c(OC)c1,0,14,45*,2
NS(=O)(=O)c1ccc(NS(=O)(=O)c2c(F)cc(F)cc2Br)cc1,0,-4,-2,1
Cc1ccc(S(=O)(=O)Cn2nnnc2CN2CCN(c3ccc(F)cc3)CC2)cc1,0,12,7,0
NC(=O)C1(N2CCCCC2)CCN(S(=O)(=O)c2cc(Br)c(Br)s2)CC1,0,13,10,0
C/C(=N\NC(=O)c1cc(-c2ccncc2)nc2ccccc12)c1ccc(C#N)cc1,0,8,42*,0
c1ccc(OCCSc2nnc3sc4ccccc4n23)cc1,0,-9,71*,-5
O=C(Nc1nc2ccc(Cl)cc2s1)c1cccc2ccccc12,0,15,-4,0
Cc1cc(NC(=O)c2cccc([N+](=O)[O-])c2)no1,1,30,5,-1
c1ccc2c(-c3cnn4c(N5CCOCC5)ccnc34)cccc2c1,0,-6,-41,-1
COc1ccc(/C=C(/C#N)c2cccc(F)c2)c(OC)c1,0,-3,43*,-1
Cc1ccc(CN2C(=O)C(=O)c3cc([N+](=O)[O-])ccc32)cc1,0,3,66*,0
CC(C)CNc1ncnc2ccc(Br)cc12,0,-5,42*,1
COC(=O)c1ccccc1Sc1c(-c2ccccc2)nc2ncccn12,0,7,45*,1
NC(=O)c1c(NC(=O)C2COc3ccccc3O2)sc2c1CCCC2 (stereo unspecified),0,20,-62,1
